Source: PubChem BioAssay
FLuc modulator = qHTS profiling assay for firefly luciferase inhibitor/activator using purifed enzyme and Km concentrations of substrates (counterscreen for miR-21 project); Luciferin 4-monooxygenase (Photinus pyralis), P08659; Potency, µM (doses to about 57.5 µM), for inactives: at the top dose activity change, negative = inhibition, actives largely listed as inhibitors; AID 588342, 2011; purified FLuc, Km substrates, luminescence inhibition; actives 6.9% (n = 360,000);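 note: plate controls were vehicle for no effect and reference inhibitor for full effect; nearly all actives have a fitted effect of over 55% in size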
Target sequence (P08659 whole entry, looked up): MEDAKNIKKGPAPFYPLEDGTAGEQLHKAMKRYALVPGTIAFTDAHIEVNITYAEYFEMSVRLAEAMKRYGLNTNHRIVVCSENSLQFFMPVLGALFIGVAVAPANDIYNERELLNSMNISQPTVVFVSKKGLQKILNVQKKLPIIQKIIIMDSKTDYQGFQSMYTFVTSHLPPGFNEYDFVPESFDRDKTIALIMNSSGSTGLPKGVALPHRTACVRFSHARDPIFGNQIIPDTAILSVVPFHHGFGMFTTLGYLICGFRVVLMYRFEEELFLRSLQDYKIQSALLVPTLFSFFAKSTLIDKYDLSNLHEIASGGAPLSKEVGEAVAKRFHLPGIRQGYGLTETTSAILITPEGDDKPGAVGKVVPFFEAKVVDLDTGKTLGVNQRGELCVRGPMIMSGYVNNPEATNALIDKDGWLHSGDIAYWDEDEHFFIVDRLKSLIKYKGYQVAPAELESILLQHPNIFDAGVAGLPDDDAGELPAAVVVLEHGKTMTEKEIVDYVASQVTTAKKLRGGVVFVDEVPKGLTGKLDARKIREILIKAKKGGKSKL
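Biochemical qHTS of compounds, final roughly 60 µM downward over six points, against 10 nM purified firefly luciferase using Km concentrations of substrates (10 uM D-luciferin, 10 uM ATP) in Tris acetate pH 7.5 buffer; luminescence output.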
Rab9 promoter act = qHTS Assay for Rab9 Promoter Activators | Huh7 Rab9 promoter-luciferase reporter, luminescence, 24 h | Potency, µM (titrated, usually from 9.22 µM), without a hit: at the top dose activation, negative = inhibition, usual class: activators | actives 2.8% (n = 320,000) | AID 485297, 2010; note: % of control where 0% means no effect; nearly all actives have a fitted effect of over 60% in size
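Luciferase signal after 10 min detection reagent at ambient indicates Rab9 promoter upregulation; stably transfected Huh7 cells were treated 24 h with compound in DMSO at 37 °C, 5% CO2.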
SMN2 splice enh = qHTS Assay for Enhancers of SMN2 Splice Variant Expression; HEK293 SMN2-luciferase splicing reporter, luminescence, 30-36 h; Potency, µM (titrated, usually from 46.1 µM), without a hit: at the top dose activity change, positive = activation, hits mostly activators; actives 2.8% (n = 210,000); note: % of control where 0% means no effect; nearly all actives have a fitted effect of over 55% in size
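HEK293 cells carry an SMN2 […]–luciferase reporter in which exon 7 inclusion puts luciferase in frame. Cells were plated 10-12 h before compound addition, then incubated 30-36 h at 37C. ONE-Glo luminescence was read; sodium butyrate at 4.5 mM final served as control.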
NPC1 prom act = qHTS Assay for NPC1 Promoter Activators; Huh7 NPC1 promoter luciferase reporter, 24 h; Potency, µM (top dose mostly 9.22 µM), for the others: at the highest dose activation, usual class: activators; actives 2.4% (n = 320,000); AID 485313, 2010; note: % of control where 0% means no effect; nearly all actives have a fitted effect of over 60% in size
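Compounds in DMSO were transferred onto Huh7 NPC1-luciferase reporter cells pre-incubated 2 h; after 24 h at 37 °C, Amplite reagent was dispensed and luminescence recorded 10 min later.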
ELG1 genotoxic = qHTS screen for small molecules that induce genotoxicity in human embryonic kidney (HEK293T) cells expressing luciferase-tagged ELG1. HEK293T ELG1-luciferase reporter, luminescence, 16 h. Potency, µM (top dose mostly 46 µM), for inactives: at the highest dose activity change, positive = activation, most hits filed as activators. actives 1.3% (n = 330,000); note: % of control where 0% means no effect; nearly all actives have a fitted effect of over 60% in size
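Screening used a luciferase reporter fused to human ELG1 in HEK293T cells. Luminescence was read on a CCD plate imager after 16 hr exposure and 30 min ONE-Glo incubation.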
Numbers without * were called inactive; ? = inconclusive; . = no result given; [ ] = another dose, or the depositor's remark. Rows were chosen to be rich in hits. Some 7.5% of all compounds tested hit in one or more screens of this group. Calls come from the whole dose curve; as a rule, active = well fitted curve in the direction sought with a large enough effect; inconclusive = small, poorly fitted or top-dose-only effect, or another doubt; inactive = no such curve, though single readings can be large; an effect the other way counts as inactive or inconclusive. Potency is the fitted concentration of half-maximal effect.

SMILES	FLuc modulator	Rab9 promoter act	SMN2 splice enh	NPC1 prom act	ELG1 genotoxic
CC(C)(C)c1ccc(NC(=O)c2ccccc2)c([N+](=O)[O-])c1	4.26µM*	0.501µM*	7.8%	0.447µM*	-9.6%
COn1c(-c2ccc(Cl)cc2)nc2ccc(Cl)cc21	9.53µM*	?	12.6%	29.8%	9.7%
O=[N+]([O-])c1cc(C(F)(F)F)ccc1N1CCCC(O)C1 (configuration not stated)	-9.1%	0.7%	11.4%	-0.3%	4.1%
CCOc1ccc(C(=O)NC(Cc2ccccc2)C(=O)OC)cc1 (configuration not stated)	4.78µM*	?	7.6%	27.5%	7.8%
CCOC(=O)C1CCCN(C(=O)c2ccc3oc(CCc4ccccc4)nc3c2)C1 (configuration not stated)	13.5µM*	30.0%	.	?	11.6%
Cc1ccccc1OCCOc1cccc(/C=N/NC(=O)Cc2nnc(N)s2)c1	?	0.447µM*	5.01µM*	1.58µM*	-0.5%
Clc1ccc(-c2nc3c4cnn(-c5ccccc5Br)c4ncn3n2)c(Cl)c1	-17.4%	.	-2.4%	.	.
COc1ccc(N2Cc3cccc(C(=O)Nc4ccc(C)c(C)c4)c3C2=O)cc1	-19.4%	.	9.8%	.	.
O=C(Nc1cnc2ccccc2c1)N1CCCCC1	9.53µM*	1.26µM*	14.1µM*	1.26µM*	?
CCOC(=O)c1c(C)[nH]c(C(=O)NNC(=O)c2ccc(Br)cc2)c1C	?	29.9%	.	15.9%	7.2%
O=C(Nc1ccc(CN2CCOCC2)cc1)c1ccc(Br)o1	19µM*	?	.	3.16µM*	?
C/C(=N\Nc1cccc2cccnc12)c1ccccc1O	1.2µM*	?	25.1µM*	14.5%	?
CN(C(=O)c1cc2c(=O)n3ccccc3nc2n1C)C1CCCCC1	12µM*	3.16µM*	.	2µM*	4.61µM*
COc1ccc(/C=N\Nc2ccccn2)c(OC)c1	3.38µM*	?	.	?	?
COc1ccc(NC(=O)CCC2CCCCC2)cc1S(=O)(=O)N1CCCCC1	-0.9%	-13.5%	.	-6.6%	-12.8%
CC(/C=C/c1ccc(OCc2ccccc2)cc1)=N\O	2.39µM*	2.82µM*	11.2µM*	2.82µM*	14.6µM*
OC1CCN(c2c3c(nc4cc(-c5ccc(F)cc5)nn24)CCC3)CC1	?	2.5%	-6.7%	13.9%	-10.3%
CNC(=O)Cn1nc(C)c(S(=O)(=O)N2CCOCC2)c1C	.	.	.	.	0.3%
COc1ccc(OC)c(NC(=O)CS(=O)(=O)c2cn(CC(=O)N3CCOCC3)c3ccccc23)c1	3.6%	.	.	-0.3%	0.7%
CCCc1nnc(SCC(=O)Nc2nc(C)cs2)n1CCOC	-19.8%	6.6%	.	0.0%	?
Cc1ccc(C(C(=O)NC2CCCCC2)N(Cc2cccnc2)C(=O)C2COc3ccccc3O2)o1 (configuration not stated)	9.0%	1.26µM*	17.5%	?	-5.8%
O=C(Nc1ccc(F)cc1F)c1ccc(-n2cnnc2)cc1	-2.2%	.	.	.	.
O=C(Nc1sc2c(c1C(=O)O)CCC2)c1ccco1	?	21.9%	?	16.9%	?
COc1cccc(N2CCN(C(=O)Cn3ncc4c(=O)oc5ccccc5c43)CC2)c1	-2.0%	.	-9.4%	.	.
Clc1cccc(CSc2ccc(-c3cccnc3)nn2)c1	?	-2.1%	-1.1%	-2.2%	5.4%
SMILES	FLuc modulator	Rab9 promoter act	SMN2 splice enh	NPC1 prom act	ELG1 genotoxic
CN(CC(=O)Nc1ccc(F)c(F)c1F)C(=O)CCN1C(=O)C2CCCCC2C1=O (configuration not stated)	2.7%	2.0%	.	1.4%	-0.1%
CC1CC(C)CN(C(=O)C2CCN(S(=O)(=O)c3cccc4cccnc34)CC2)C1 (configuration not stated)	0.6%	-3.9%	.	0.6%	-5.8%
C=CC1=C2C=C(C3CC3)N(CCOC)C=C2C(=O)C(C)(OC(=O)c2ccco2)C1=O (configuration not stated)	.	.	10.8%[9.22 µM]	.	.
O=C(Cc1ccccc1[N+](=O)[O-])N1CCc2ccccc2C1	-16.7%	?	18.5%	23.9%	9.2%
CCOc1ccc(CN(C)C(=O)CNC(=O)C2CCCCC2)cc1OC	0.3%	6.7%	.	-5.8%	1.1%
O=C(c1ccc(Br)cc1)c1cc2ccc(O)cc2oc1=O	?	2.0%	.	5.9%	2.4%
Oc1ccccc1-c1ccn[nH]1	.	.	.	.	3.3%
COC(/C=C/Nc1ccc(OC)cc1)=C(C#N)C#N	-0.9%	-24.1%	12.5%	-5.9%	-0.4%
O=C(Nc1cccc(Cl)c1)ON=C1c2ccccc2-c2ccccc21	?	12.4%	-4.3%	12.9%	-9.9%
CCCSc1nnc(Nc2ccccc2C)s1	19µM*	2.82µM*	?	28.1%	?
Cc1ccc(C)c(NC(=O)N2CCc3ccccc3C2)c1	?	?	.	28.8%	?
COc1ccc2cc3cc(C(=O)N4CCN(c5ccccn5)CC4)oc3nc2c1	19µM*	-0.4%	.	-4.7%	-4.6%
O=C(O)c1ccc(C=C(c2nc3ccccc3s2)c2nc3ccccc3s2)cc1	12µM*	1.7%	0.3%	-2.7%	-1.5%
COC(=O)CCC(=O)COc1ccc(OC)cc1C#N	?	2.51µM*	.	?	?
N#C/C(=N\Nc1ccc([N+](=O)[O-])cc1)C(=N)N1CCOCC1	?	2.82µM*	.	?	?
Cc1c(C(=O)NC(=S)NCC(C)C)oc2ccccc12	3.01µM*	?	12.6µM*	2.82µM*	?
O=C(Nc1ccncc1)c1ccc2c(c1)OCCO2	16.9µM*	8.5%	-25.8%	0.0%	4.6%
CCOC(=O)c1sc(Nc2nc3cc4c(cc3s2)OCO4)cc1C	2.69µM*	?	?	?	1.7%
CCN(CC)S(=O)(=O)c1ccc(C)c(NC(=S)N2CCN(Cc3ccc4c(c3)OCO4)CC2)c1	-1.9%	-30.7%	-72.5%	-18.6%	-15.4%
CCS(=O)(=O)Nc1ccc(-c2nc3cccnc3s2)cc1	1.69µM*	0.708µM*	.	0.794µM*	?
CN(CCC1CCOCC1)C(=O)C1CCC(=O)N(CCc2ccccc2)C1 (configuration not stated)	2.1%	-0.3%	.	-0.5%	2.0%
Cc1cc(/C=C(\C#N)C(=O)NCC2CCCO2)c(C)n1-c1ccc(Cl)cc1 (configuration not stated)	4.26µM*	3.55µM*	.	?	0.5%
COc1cc(-c2ccc(N=C=O)c(OC)c2)ccc1N=C=O	.	.	-9.9%	.	.
COc1ccc(-c2csc(NC(=O)c3ccc(OCC(=O)N4CCOCC4)c(OC)c3)n2)cc1	16.9µM*	10.7%	-31.1%	-0.5%	-10.6%
